Inconclusive results are not listed. Calls of active or inactive are those of the source. Unless noted, the call rests on the fitted dose curve.

The values below come from PubChem BioAssay (NCATS).

In assay [1] the target is Estrogen receptor (Homo sapiens) (UniProt P03372). As to the kind of experiment: qHTS assay for small molecule agonists of estrogen receptor alpha signaling (AID 588514).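 Further: 0% = vehicle only and 100% = reference agonist; nearly all actives have a fitted effect of over 70% in size.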 In short, it runs like this:
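Fluorescence from CCF4 cleavage reports ER-alpha-driven beta-lactamase expression in HEK 293 cells treated 18 hrs at 37 C. Data normalized to 17-beta-estradiol (20 nM) and DMSO, fitted to Hill equation.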
A general note: qHTS replaces the single test concentration by a dilution series.

Assay [2] addresses Glucocorticoid receptor (Homo sapiens) (UniProt P04150). As to the kind of experiment: qHTS assay for small molecule antagonists of glucocorticoid receptor signaling (AID 588533; active means well fitted inhibition curve with a large enough effect in the signal ratio, with a control signal flat, not every such curve was filed as active; the % refers to the signal ratio; further: on the % scale 0 is the no-effect control and ±100 the full control effect). In outline: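 Antagonist-mode qHTS: compound titrations added to GRE-bla HeLa cells, then dexamethasone 2 nM final; 18 h, 37 C. CCF4 FRET fluorescence normalized to dexamethasone and DMSO; IC50 from Hill fit.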

The target of assay [3] is Peroxisome proliferator-activated receptor delta (Homo sapiens) (UniProt Q03181). As to the kind of experiment: qHTS assay for small molecule agonists of peroxisome proliferator-activated receptor delta signaling (AID 588534).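 Further: 0% = DMSO basal wells and 100% = positive control agonist at 10 µM.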 In outline: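 EC50 and efficacy values derive from Hill fits of a concentration series in a beta-lactamase reporter cell assay. Exposure is 18 hrs at 37 C, with CCF4 fluorescence as the readout.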

Assay [4] concerns the target Vitamin D3 receptor (Homo sapiens) (UniProt P11473). Kind of assay: qHTS assay for small molecule antagonists of vitamin D receptor signaling (AID 588541).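 Further: receptor activated by calcitriol during compound treatment; series mostly up to about 77 µM; on the % scale 0 is the no-effect control and ±100 the full control effect.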 In short, it runs like this: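 VDR-UAS-bla HEK293T cells in 2% charcoal-stripped FBS were stimulated with 1-alpha,25-dihydroxyvitamin D3 (3 nM final) plus compound for 16 h at 37 C. The beta-lactamase CCF4 readout was normalized to 50 nM agonist and DMSO, and Hill fits gave IC50.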

The target in assay [5] is Retinoic acid receptor RXR-alpha (Homo sapiens) (UniProt P19793). As to the kind of experiment: qHTS assay for small molecule agonists of retinoid X receptor alpha signaling (AID 588544).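 Further: 0% = DMSO basal wells and 100% = reference agonist.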
The target of assay [6] is Thyroid hormone receptor beta (Homo sapiens) (UniProt P10828). Kind of assay: qHTS assay for small molecule agonists of thyroid hormone receptor beta signaling (AID 588545).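 Further: 0% = DMSO only and 100% = 10 nM T3.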 In short, it runs like this:
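Compounds were tested as agonists in TR-UAS-bla-GripTite HEK 293 cells. After 18 hrs at 37 C, CCF4 substrate was added and fluorescence read after 2 hrs at room temperature.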

Assay [7] can be described thus: qHTS assay for small molecule antagonists of retinoid X receptor alpha signaling (AID 588546; active means well fitted inhibition curve with a large enough effect in the signal ratio, with a control signal flat, not every such curve was filed as active; the % refers to the signal ratio;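 further: cells stimulated with 9-cis-retinoic acid as agonist; on the % scale 0 is the no-effect control and ±100 the full control effect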). The conditions noted are these: HEK293T RXRa-UAS-bla, beta-lactamase ratio, antagonist mode; measured here: W530 green channel, cytotoxicity proxy. In outline:
(§1)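 Beta-lactamase reporter inhibition, read as CCF4 fluorescence ratio (ex 405, em 460/530 nm) after 2 h at RT. HEK293T UAS-bla cells, 2500/well, were stimulated with 9-cis-RA at 500 or 100 nM final alongside test compound for 18 h at 37 C.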

The target of assay [8] is Retinoic acid receptor RXR-alpha (Homo sapiens) (UniProt P19793). Described as above. The note with it: HEK293T RXRa-UAS-bla, beta-lactamase ratio, antagonist mode. In short, it runs like this:
as §1

The nature of assay [9]: qHTS assay for small molecule activators of the nuclear factor-kappa B (NF-kB) signaling pathway (AID 651749; active means well fitted activation curve with a large enough effect in the signal ratio; the % refers to the signal ratio; further: series mostly up to about 77 µM; % of control where 0% means no effect). The conditions noted are these: NF-kB-bla ME-180 cells, beta-lactamase FRET ratio, 16 h; activation: stronger effect = higher value. In outline: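 NF-kB-bla ME-180 cells, 2,000/well; 23 nL compound or DMSO pinned; 16 hr, 37C/5% CO2; beta-lactamase FRET read-out.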
For assay [10], the target named is Peroxisome proliferator-activated receptor alpha (Homo sapiens) (UniProt Q07869). As to the kind of experiment: qHTS assay for small molecule agonists of the peroxisome proliferator-activated receptor alpha (PPARalpha) signaling pathway (AID 651778; active means well fitted curve in the direction sought with a large enough effect; an effect the other way counts as inactive or inconclusive; further: % of control where 0% means no effect). The note with it: PathHunter PPARalpha complementation, chemiluminescence, 6 h; max response: stronger effect = higher value. In outline:
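Enzyme-fragment complementation assay in which ligand-bound PPARalpha translocates and forms an active enzyme that generates chemiluminescence. Cells were plated overnight, exposed to compound for 6 hr at 37 C, and then given detection reagent for 60 min at room temperature.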

A short description of assay [11]: qHTS assay for small molecule agonists of the antioxidant response element (ARE) signaling pathway measured by Nrf2-dependant transcriptional activity (AID 720636; active means well fitted curve in the direction sought with a large enough effect in the repeat runs; an effect the other way counts as inactive or inconclusive;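 further: HepG2 cells with an ARE-driven luciferase reporter; % of control where 0% means no effect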). In short, it runs like this:
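HepG2 ARE-luc reporter line, 1% dialyzed FBS; 6 hr attachment at 37 C, compound pinned in, 16 hr at 37 C/5% CO2; ONE-Glo, 30 min RT, luminescence read.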

Assay [12] can be described thus: qHTS assay for small molecule agonists of the antioxidant response element (ARE) signaling pathway measured by Nrf2-dependant transcriptional activity - cell viability counter screen (AID 720653; active means well fitted curve in the direction sought with a large enough effect in the repeat runs; an effect the other way counts as inactive or inconclusive; further: on the % scale 0 is the no-effect control and ±100 the full control effect). The note with it: ARE-bla HepG2 viability, CellTiter-Glo ATP luminescence, 16 h; max response: stronger effect = lower value. In short, it runs like this:
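ARE-bla HepG2 cells treated with compounds for 16 h at 37C; this counter screen measures viability as intracellular ATP by CellTiter-Glo luminescence after 30 min at room temperature.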

For assay [13], the target named is Nuclear receptor subfamily 1 group I member 2 (Rattus norvegicus) (UniProt Q9R1A7). Kind of assay: qHTS assay for small molecule activators of the rat pregnane X receptor (rPXR) signaling pathway (AID 651751; call rule not given here; further: 0% is about no effect). The note with it: rPXR reporter cells, luciferase (One-Glo), 24 h.
The nature of assay [14]: qHTS assay for small molecule antagonists of peroxisome proliferator-activated receptor delta signaling (AID 588535; active means well fitted inhibition curve with a large enough effect in the signal ratio, with a control signal flat, not every such curve was filed as active; the % refers to the signal ratio;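 on max response: cells co-treated with a PPAR-delta agonist as stimulator during compound exposure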). The conditions noted are these: HEK293T PPARd-UAS-bla, beta-lactamase FRET ratio, 18 h; 460 nm channel. In outline: (§2)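 Beta-lactamase reporter read-out (405 nm excitation, 460/530 nm emission) after CCF4 loading for 2 hrs at RT. HEK293T PPAR-delta-UAS-bla cells, 2% charcoal/dextran FBS, compounds for 18 hrs at 37 C. Hill fit gave IC50 and efficacy.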

In assay [15] the target is Peroxisome proliferator-activated receptor delta (Homo sapiens) (UniProt Q03181). The assay is described as above. In outline:
as §2

For assay [16], the target named is Thyroid hormone receptor beta (Homo sapiens) (UniProt P10828). As to the kind of experiment: qHTS assay for small molecule antagonists of thyroid hormone receptor beta signaling (AID 588547; active means well fitted inhibition curve with a large enough effect in the signal ratio, with a control signal flat, not every such curve was filed as active; the % refers to the signal ratio). The note with it: TR-UAS-bla HEK293, beta-lactamase ratio, antagonist mode, 18 h. In short, it runs like this: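 TR-UAS-bla GripTite HEK293 cells in 2% charcoal/dextran FBS medium; compounds 0.59 nM to 92 uM with T3 at 0.4nM final, 18 h at 37 C. Beta-lactamase read by CCF4 fluorescence (460/530 nm); Hill fits gave IC50 and efficacy.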

The nature of assay [17]: qHTS assay for small molecule activators of the p53 signaling pathway (AID 651743; active means well fitted activation curve with a large enough effect in the signal ratio, not every such curve was filed as active; the % refers to the signal ratio; further: series mostly up to about 92 µM; % of control where 0% means no effect). The note with it: HCT-116 p53RE-bla, beta-lactamase FRET ratio, 16 h; activation: stronger effect = higher value. In outline:
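Reporter: beta-lactamase driven by p53 response elements, stably integrated in HCT-116 cells. Cells seeded at 4,000/well, 5 h preincubation, compound (DMSO) 16 h at 37 C; B/G FRET substrate 2 h RT; fluorescence intensity read.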

Assay [18] is described as follows: qHTS assay for environmental chemicals that activate the Aryl hydrocarbon Receptor (AhR) signaling pathway (AID 651777; active means well fitted curve in the direction sought with a large enough effect; an effect the other way counts as inactive or inconclusive; further: % of control where 0% means no effect; nearly all actives have a fitted effect of over 15% in size). The note with it: 1A2-DRE human hepatoma cells, luciferase, 24 h; activation: stronger effect = higher value. In outline: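 Luminescence read-out: One-Glo added for 30 min at RT after 24 hr compound treatment (37 C, 5% CO2) of human hepatoma cells expressing a DRE/CYP1A2 promoter–luciferase reporter; increased signal indicates AhR activation.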

Assay [19] is described as follows: qHTS assay for cell viability of HEK293 cells (AID 743288; active means well fitted curve in the direction sought with a large enough effect; an effect the other way counts as inactive or inconclusive; further: on the % scale 0 is the no-effect control and ±100 the full control effect; nearly all actives have a fitted effect of over 50% in size). The note with it: ATP luminescence (CellTiter-Glo), 18 h; max response: stronger effect = lower value. In outline:
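After 18 h compound exposure at 37 C, parental HEK293 cells (2,000/well) are lysed with CellTiter-Glo and luminescence is read following 30 min at room temperature.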

A short description of assay [20]: qHTS assay for cell viability of the p53RE-bla HCT-116 cell line (AID 743292; active means well fitted curve in the direction sought with a large enough effect; an effect the other way counts as inactive or inconclusive; further: on the % scale 0 is the no-effect control and ±100 the full control effect; nearly all actives have a fitted effect of over 55% in size). In outline:
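Luminescent ATP quantitation (CellTiter-Glo) served as the viability read-out; reagent was added after 16 h compound exposure at 37 C and read after 30 min at room temperature. Cells: p53RE-bla HCT-116, 4,000 per well.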

Nuclear receptor subfamily 1 group I member 2 (Rattus norvegicus), sequence (Q9R1A7 whole entry, looked up): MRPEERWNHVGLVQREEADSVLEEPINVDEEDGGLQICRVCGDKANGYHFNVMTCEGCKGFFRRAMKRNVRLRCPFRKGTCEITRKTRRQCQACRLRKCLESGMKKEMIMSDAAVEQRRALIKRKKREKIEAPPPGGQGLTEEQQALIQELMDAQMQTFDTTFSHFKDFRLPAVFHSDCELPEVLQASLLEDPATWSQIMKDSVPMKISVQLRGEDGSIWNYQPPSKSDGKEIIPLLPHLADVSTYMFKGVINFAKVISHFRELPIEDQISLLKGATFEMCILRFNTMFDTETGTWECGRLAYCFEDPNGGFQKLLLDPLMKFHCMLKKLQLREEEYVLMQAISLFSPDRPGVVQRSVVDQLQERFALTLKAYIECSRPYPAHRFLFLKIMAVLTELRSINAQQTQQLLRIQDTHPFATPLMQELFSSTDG
Peroxisome proliferator-activated receptor delta (Homo sapiens), sequence (Q03181 whole entry, looked up): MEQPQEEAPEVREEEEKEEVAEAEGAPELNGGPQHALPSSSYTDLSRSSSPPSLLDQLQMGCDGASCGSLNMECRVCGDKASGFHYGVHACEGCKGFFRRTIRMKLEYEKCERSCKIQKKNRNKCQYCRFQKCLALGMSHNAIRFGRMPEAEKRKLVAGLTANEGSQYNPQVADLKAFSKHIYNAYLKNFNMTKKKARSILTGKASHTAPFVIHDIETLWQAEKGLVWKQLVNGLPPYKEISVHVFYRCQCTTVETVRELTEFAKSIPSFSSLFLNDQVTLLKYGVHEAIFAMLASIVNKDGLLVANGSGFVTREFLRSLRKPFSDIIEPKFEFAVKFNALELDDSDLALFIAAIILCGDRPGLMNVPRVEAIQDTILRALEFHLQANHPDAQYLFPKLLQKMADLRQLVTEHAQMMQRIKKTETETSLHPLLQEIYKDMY
Estrogen receptor (Homo sapiens), sequence (P03372 whole entry, looked up): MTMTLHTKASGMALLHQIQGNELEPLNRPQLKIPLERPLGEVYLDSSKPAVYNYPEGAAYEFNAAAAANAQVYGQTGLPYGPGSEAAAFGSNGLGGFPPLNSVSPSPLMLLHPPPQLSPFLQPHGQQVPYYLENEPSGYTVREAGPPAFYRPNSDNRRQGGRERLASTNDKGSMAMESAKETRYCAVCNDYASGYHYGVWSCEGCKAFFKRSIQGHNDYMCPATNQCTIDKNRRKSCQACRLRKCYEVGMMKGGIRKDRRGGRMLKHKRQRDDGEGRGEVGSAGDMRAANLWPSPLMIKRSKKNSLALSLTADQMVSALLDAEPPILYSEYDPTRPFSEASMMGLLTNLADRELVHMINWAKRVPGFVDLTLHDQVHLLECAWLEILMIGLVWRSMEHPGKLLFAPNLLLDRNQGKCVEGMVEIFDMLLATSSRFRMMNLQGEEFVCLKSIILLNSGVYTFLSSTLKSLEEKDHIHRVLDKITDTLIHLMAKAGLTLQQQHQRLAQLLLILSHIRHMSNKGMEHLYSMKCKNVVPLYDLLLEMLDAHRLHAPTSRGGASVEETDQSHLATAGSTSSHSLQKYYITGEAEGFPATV
Glucocorticoid receptor (Homo sapiens), sequence (P04150 whole entry, looked up): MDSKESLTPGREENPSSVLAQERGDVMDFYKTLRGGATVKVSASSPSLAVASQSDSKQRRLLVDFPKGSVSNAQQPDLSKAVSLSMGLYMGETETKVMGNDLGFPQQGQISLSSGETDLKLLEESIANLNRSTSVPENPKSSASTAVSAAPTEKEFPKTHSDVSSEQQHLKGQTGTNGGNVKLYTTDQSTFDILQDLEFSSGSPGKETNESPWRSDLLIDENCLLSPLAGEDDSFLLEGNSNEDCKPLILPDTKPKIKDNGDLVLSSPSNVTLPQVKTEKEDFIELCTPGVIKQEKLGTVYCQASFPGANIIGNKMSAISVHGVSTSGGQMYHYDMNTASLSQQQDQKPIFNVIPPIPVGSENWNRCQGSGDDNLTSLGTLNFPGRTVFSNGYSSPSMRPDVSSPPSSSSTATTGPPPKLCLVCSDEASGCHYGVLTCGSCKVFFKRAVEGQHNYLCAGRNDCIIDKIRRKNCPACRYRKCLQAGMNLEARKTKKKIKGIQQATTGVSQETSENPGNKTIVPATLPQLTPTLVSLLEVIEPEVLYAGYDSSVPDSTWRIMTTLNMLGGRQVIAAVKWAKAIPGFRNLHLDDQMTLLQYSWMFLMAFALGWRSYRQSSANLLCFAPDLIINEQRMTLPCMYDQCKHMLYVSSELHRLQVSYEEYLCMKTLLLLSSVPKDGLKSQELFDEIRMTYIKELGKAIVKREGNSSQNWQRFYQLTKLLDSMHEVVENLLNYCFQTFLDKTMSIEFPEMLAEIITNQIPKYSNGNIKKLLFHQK
Peroxisome proliferator-activated receptor alpha (Homo sapiens), sequence (Q07869 whole entry, looked up, the tested form may be a part): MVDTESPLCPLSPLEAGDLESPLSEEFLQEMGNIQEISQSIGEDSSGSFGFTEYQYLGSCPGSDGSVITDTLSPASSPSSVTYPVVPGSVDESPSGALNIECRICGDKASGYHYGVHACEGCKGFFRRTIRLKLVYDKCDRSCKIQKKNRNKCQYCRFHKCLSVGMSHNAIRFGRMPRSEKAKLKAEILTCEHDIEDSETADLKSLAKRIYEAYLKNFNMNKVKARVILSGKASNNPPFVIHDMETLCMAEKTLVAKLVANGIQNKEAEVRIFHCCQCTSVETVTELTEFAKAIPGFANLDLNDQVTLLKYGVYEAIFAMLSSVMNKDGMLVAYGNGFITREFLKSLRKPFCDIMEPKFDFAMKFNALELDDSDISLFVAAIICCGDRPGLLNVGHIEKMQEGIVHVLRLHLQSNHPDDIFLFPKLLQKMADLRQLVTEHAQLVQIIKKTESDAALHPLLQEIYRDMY
Thyroid hormone receptor beta (Homo sapiens), sequence (P10828 whole entry, looked up): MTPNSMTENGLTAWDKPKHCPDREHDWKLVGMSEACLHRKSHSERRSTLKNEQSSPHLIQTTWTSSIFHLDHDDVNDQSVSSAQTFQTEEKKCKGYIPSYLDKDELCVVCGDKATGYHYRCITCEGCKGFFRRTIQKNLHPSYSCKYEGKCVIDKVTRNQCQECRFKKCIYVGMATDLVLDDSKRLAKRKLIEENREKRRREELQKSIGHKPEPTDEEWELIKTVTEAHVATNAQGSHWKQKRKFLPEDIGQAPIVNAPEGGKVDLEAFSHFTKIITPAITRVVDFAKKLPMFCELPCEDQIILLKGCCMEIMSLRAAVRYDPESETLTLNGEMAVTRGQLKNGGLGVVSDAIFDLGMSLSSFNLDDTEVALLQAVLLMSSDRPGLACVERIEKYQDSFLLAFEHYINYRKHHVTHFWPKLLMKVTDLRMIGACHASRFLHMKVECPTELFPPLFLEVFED
Retinoic acid receptor RXR-alpha (Homo sapiens), sequence (P19793 whole entry, looked up): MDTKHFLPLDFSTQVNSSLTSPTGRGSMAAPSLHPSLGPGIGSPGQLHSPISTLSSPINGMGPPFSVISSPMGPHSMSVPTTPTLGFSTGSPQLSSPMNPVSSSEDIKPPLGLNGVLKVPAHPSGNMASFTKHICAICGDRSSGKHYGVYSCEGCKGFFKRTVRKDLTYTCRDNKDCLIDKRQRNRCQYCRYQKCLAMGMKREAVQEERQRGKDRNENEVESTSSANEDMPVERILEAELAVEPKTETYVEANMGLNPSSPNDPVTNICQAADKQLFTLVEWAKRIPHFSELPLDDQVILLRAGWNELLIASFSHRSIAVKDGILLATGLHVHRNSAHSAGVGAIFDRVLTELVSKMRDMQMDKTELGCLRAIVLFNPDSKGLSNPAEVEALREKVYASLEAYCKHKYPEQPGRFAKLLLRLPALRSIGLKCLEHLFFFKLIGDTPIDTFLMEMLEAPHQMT
Vitamin D3 receptor (Homo sapiens), sequence (P11473 whole entry, looked up): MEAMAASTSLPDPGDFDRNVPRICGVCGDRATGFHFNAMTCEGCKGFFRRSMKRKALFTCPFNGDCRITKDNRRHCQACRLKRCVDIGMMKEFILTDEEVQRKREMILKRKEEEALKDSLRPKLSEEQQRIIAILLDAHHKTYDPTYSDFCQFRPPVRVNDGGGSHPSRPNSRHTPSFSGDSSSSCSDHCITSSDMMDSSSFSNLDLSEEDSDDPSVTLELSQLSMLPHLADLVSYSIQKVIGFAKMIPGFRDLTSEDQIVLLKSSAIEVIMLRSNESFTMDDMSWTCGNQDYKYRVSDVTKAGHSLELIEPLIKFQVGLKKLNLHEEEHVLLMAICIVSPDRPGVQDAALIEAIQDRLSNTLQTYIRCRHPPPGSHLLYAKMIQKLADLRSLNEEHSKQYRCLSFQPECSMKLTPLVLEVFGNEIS

Consider `CCSC(=O)N(CC)C1CCCCC1`, for which the Potency entry in [1], in assay [2], in assay [4], in assay [5], in [6] and in [11] was “inactive” each time. Moreover, in [3], the outcome was inactive. In addition, the max response is 12.6% in [7]; 16.6% (inactive) in assay [8]; -3.86% (inactive) in assay [10]; 13.6% (inactive) in [12]; -10.9% (inactive) in [13]. For the same compound, the activation in assay [9] is 1.91% (inactive).

On to `CCCCOCCOC(C)=O`, for which the Potency result in [1], in [2], in [15], in assay [4], in assay [5] and in assay [6] was “inactive” in each case. Further, in assay [11], the Potency entry is “inactive”. In addition, the outcome in assay [3] was inactive. Further, the max response in assay [14] is -10.5%; in [7] it was -13.5%; in assay [8], -8.99% (inactive); in assay [10], 0.401% (inactive); in assay [12], -5.86% (inactive); in [19], -2.95% (inactive). In assay [13], the max response was 2.29% (inactive). Besides, the activity change % (negative = inhibition) in assay [16] is -3.6% (inactive). Moreover, the activation was 0.23% (inactive) in [17] and 0.977% (inactive) in [18].

Consider `CCCCOCN(C(=O)CCl)c1c(CC)cccc1CC`, for which the Potency entry in assay [1], in assay [6] and in assay [20] was “inactive” in each case. Besides, in assay [3], the compound was classed as inactive. For the same compound, the activity change % (negative = inhibition) in assay [16] was -14.9% (inactive). Further, the activation in assay [17] was -3.79% (inactive); in assay [9], -3.81% (inactive); in assay [18], -2.46% (inactive). For the same compound, the max response in [10] is 0.0844% (inactive); in assay [12] it was -23.8% (inactive); in assay [13] it was 3.67% (inactive).

For the compound `COC[C@H](C)N(C(=O)CCl)c1c(C)csc1C`, the Potency result in assay [1], in assay [2], in [15], in [4], in [6] and in assay [20] was “inactive” in each case. Besides, the compound was classed as inactive in [3]. Further, the max response in assay [14] was -36.8%; in assay [7] it was -0.446%; in assay [8], -19.4% (inactive); in assay [10], -0.842% (inactive); in [12], 0.25% (inactive); in assay [13], 0.618% (inactive). Besides, the activity change % (negative = inhibition) in [16] was -22.8% (inactive). In addition, the activation in assay [17] is -5.41% (inactive); in assay [9], -0.69% (inactive); in [18] it was -2.7% (inactive).

For the compound `CC(C)C1(C)N=C(c2nc3ccccc3cc2C(=O)O)NC1=O` (configuration not stated), the Potency entry in assay [1], in assay [2], in assay [4], in assay [5], in assay [6] and in [11] was “inactive” each time. The Potency entry in assay [20] was “inactive”. The compound was classed as inactive in assay [3]. Also, the max response in [7] is 6.33%; in assay [8] it was 4.25% (inactive); in assay [10], 0.197% (inactive); in assay [12] it was -2.59% (inactive); in assay [19], -6.66% (inactive); in assay [13], -1.98% (inactive). Further, the activity change % (negative = inhibition) in assay [16] is 9.94% (inactive). For the same compound, the activation in [17] is 1.69% (inactive); in assay [9], -0.622% (inactive); in [18], -0.47% (inactive).
